Experimental findings from PubChem BioAssay AID463173 (ICCB-Longwood Screening Facility, Harvard Medical School, 2010) are described below.

About 4,300 (8.3%) of roughly 52,000 compounds were called active. For the sample, actives were picked, then their nearest neighbours and some compounds at random. Values without a mark were called inactive. No stated cut-off is given here; in the data, active means survival mostly below about 52% (no sharp cut-off); inactive means mostly above about 56%.

For the assay, the system named is DeltatarO mutant. The experiment in a line: S. aureus survival, RN4220 and DeltatarO strains – OD600, teichoic acid synthesis inhibitors, primary screen (AID 463173). The note with it: S. aureus RN4220 wild type/DeltatarO growth, OD600, 18 h, active compounds read low, screened at 18.75 µg/mL (by protocol).
Take `COc1ccccc1CNC(=O)CCC1N=C2c3ccccc3N=C(SCc3ccc(Cl)cc3)N2C1=O` (stereo unspecified): the survival was 32% (active). Take `CC1CCCN(c2nc3nonc3nc2Nc2cccc(Cl)c2)C1` (stereo unspecified): the survival is 0% (active). With `CCn1cc(C(=O)N2CCN(c3ccccc3F)CC2)c(=O)c2cc(S(=O)(=O)N(C)C)ccc21` the figure was 122%; with `O=C(c1ccccc1)N1CCC(O)(c2cccnc2)CC1`, 70%. In the case of `Cc1c(Cl)cccc1NC(=O)CCn1nc(C)c2c(C)n(-c3ccccc3)nc2c1=O`, the survival was 92%. With `COc1ccc(S(=O)(=O)Nc2cccc(-c3ccc(N4CCCC4)nn3)c2)cc1F` the figure was 85%.

For the compound `Cc1ccccc1NCc1nc2ccccc2n1CCOc1ccccc1`, the survival was 0% (active). Take `COc1ccccc1-c1cc2nc(C)c(CCC(=O)NCCc3cccc(C)c3)c(C)n2n1`: the survival is 55%.

In the case of `C1=C(c2cccs2)OC(c2cccs2)=CC1c1cccs1`, the survival is 52%. With `COc1ccc(-c2noc(CN(C(C)C)S(=O)(=O)c3ccc(Br)cc3)n2)cc1` the figure was 44% (active); with `Cc1c(NC(=O)Cc2ccc(Cl)cc2)cccc1-c1nc2cccnc2s1`, 114%; with `COC(=O)c1c(NC(=O)C(C)Oc2ccc(Cl)cc2Cl)sc2c1CCCC2` (stereo unspecified), 46%. With `CC1=C(C(=O)OC2CCCCCC2)C(c2ccc(Cl)cc2Cl)CC(=O)N1` (stereo unspecified) the figure was 81%; with `COc1cc(Nc2nc3ccccc3c3nnc(C)n23)cc(OC)c1`, 37% (active).

`COc1ccc(C2CC(=O)c3c([nH]c(C(=O)OC4CCCC4)c3C)C2)cc1OC` (stereo unspecified): the survival is 128%.

For the compound `O=C(CCC1N=C2c3ccccc3N=C(SCc3ccc(F)cc3)N2C1=O)NCc1cccs1` (stereo unspecified), the survival was 135%.

With `COc1ccc(-c2noc(CCC(=O)Nc3ccccc3Cl)n2)cc1OC`, the survival is 97%. The result for `Cc1ccc(C(=O)Nc2c(C(=O)NC(C)(C)C)oc3ccccc23)cc1` reads 32% (active). Take `COc1ccc(C)cc1NC(=O)c1ccc2c(c1)CCN2S(=O)(=O)c1ccc(Cl)cc1`: the survival is 79%. Take `COc1ccc(-n2c(SCC(=O)NCc3ccco3)nc3c([nH]c4ccccc43)c2=O)cc1`: the survival is 102%. With `COc1ccc(-c2cc(=O)c3cc(OCC(=O)OC(C)C)ccc3o2)cc1` the figure was 124%; with `COc1ccc(-c2noc(CN(C(=O)c3cc(OC)c(OC)cc3OC)C(C)C)n2)cc1`, 74%.

`O=C(c1cc2cc3ccc(Cl)cc3nc2o1)N1CCN(c2cccc(Cl)c2)CC1`: the survival is 46% (active). As to `COc1ccccc1CNC(=O)C(C)n1c(=O)cc(C(F)(F)F)c2c(C)nn(C)c21` (stereo unspecified), the survival is 94%. With `Cc1ccc2cccc(NC(=O)c3ccc(-c4ccc(Br)cc4)o3)c2n1` the figure was 59% (active); with `COc1cc(OC)c(C2C=C(c3ccc(C)cc3)Nc3c(C(=O)Nc4ccccc4)cnn32)cc1OC` (stereo unspecified), 48%.

Take `Cc1ccc(-n2nnnc2CNC(=O)c2ccccc2)cc1C`: the survival was 144%. In the case of `CCOC(=O)c1[nH]c(C)c(C(=O)NCc2ccc(F)cc2)c1C`, the survival is 79%. With `Cc1ccn2c(Nc3ccc4c(c3)OCCO4)c(-c3ccc(C)o3)nc2c1` the figure was 58% (active); with `CCOc1ccc(NC(=O)CN2C(=O)COc3ccc(S(=O)(=O)NC4CCCC4)cc32)cc1`, 73%; with `COc1ccc(CCNC(=O)c2cnn(-c3cccc(C)c3)c2C2CCN(C(=O)OC(C)(C)C)CC2)cc1OC`, 67%. For `CCc1nc(C)cn1S(=O)(=O)c1ccc(Cl)c(Cl)c1OC`, the survival is 71%. On to `CCN(CC)c1cc(C)c2cc(NC(=O)/C=C/c3ccccc3Cl)ccc2n1`, for which the survival is 53%. With `CCN(c1ccccc1)S(=O)(=O)c1nnc(NC(=O)COc2cccc(C)c2)s1` the figure was 107%; with `CC(C)N1CC2=C(OC(N)=C(C#N)C2c2cccnc2)/C(=C/c2cccnc2)C1` (stereo unspecified), 85%. For `O=C(CSc1oc(-c2ccccc2)nc1S(=O)(=O)c1ccc(Br)cc1)c1ccccc1`, the survival was 58%. The result for `O=C1COc2ccccc2N1Cc1c(F)cccc1Cl` reads 79%; that for `O=C(CN1C(=O)COc2ccc(S(=O)(=O)N3CCOCC3)cc21)N1CCN(c2ccccc2)CC1`, 116%; that for `Cc1cc(NC(=O)C2CCC(CNS(=O)(=O)c3ccc(Br)s3)CC2)ccc1Br` (stereo unspecified), 93%. Regarding `Cc1nn(C(=O)c2cccc([N+](=O)[O-])c2C)c(C)c1S(=O)(=O)N1CCCCCC1`, the survival is -2% (active). With `COc1ccccc1CNC(=O)C1CCCN(C(=O)c2cnn(-c3ccc(F)cc3)c2-n2cccc2)C1` (stereo unspecified) the figure was 76%; with `Nc1ncc(S(=O)(=O)Nc2ccc(F)cc2F)cn1`, 84%.

With `CCOC(=O)c1ccc(NC(=O)CCc2c(C)nc3cc(-c4ccc(OC)cc4OC)nn3c2C)cc1`, the survival is 62%. With `COc1cc2ccccc2cc1C(=O)Nc1cccc(-c2nc3ccccc3o2)c1` the figure was 7% (active); with `CCOC(=O)Cn1nc(-c2ccccc2)c2cnc3ccc(OCC)cc3c21`, 109%. As to `COc1ccccc1N1CCN(C(=O)c2nn(C)c3c2CS(=O)(=O)c2ccccc2-3)CC1`, the survival was 61%.

On to `CS(=O)(=O)N1CCc2cc(C(=O)Nc3ccc(Cl)c(C(F)(F)F)c3)ccc21`, for which the survival was 33% (active). As for `O=C(NCc1ccc(F)cc1)c1c2c(nc3ccccc13)C(=O)N(C1CCCCC1)C2`, the survival is 102%.

Take `Cc1cccc(OCCn2c(SCC(N)=O)nc3ccccc32)c1`: the survival is 121%. As to `CCCn1c(-c2ccc(S(=O)(=O)N3CCOCC3)cc2)csc1=Nc1ccc(OCC)cc1`, the survival was 70%. As to `CCN(C(=O)c1cc2c(=O)oc3ccccc3c2s1)c1ccc(C)c(C)c1`, the survival was 15% (active). On to `Cc1ccnc(NC(=O)c2c(C)oc3ncn(CC(C)C)c(=O)c23)c1`, for which the survival was 92%.

Regarding `CC(C)(C)c1ccc(-c2nc(SCC(=O)Nc3ccc(Cl)cc3)[nH]c(=O)c2C#N)cc1`, the survival is -2% (active).

Take `CC(=O)Nc1nonc1NC(C)=O`: the survival is 87%. The result for `Cc1cccc(C)c1Nc1c(-c2ccsc2)nc2cccc(C)n12` reads 54%; that for `CC(=O)c1c(C)n(-c2cccc(C)c2)c2ccc(OC(=O)COc3ccccc3)cc12`, 70%; that for `CC(C)c1ccc(Nc2c(-c3ccccc3O)nc3cnccn23)cc1`, 55%. The result for `Nc1c(-c2nc(-c3ccc(Cl)cc3)cs2)c2ccccn2c1C(=O)c1ccc2c(c1)OCO2` reads 101%. For `O=C(NCc1noc2ccccc12)N1CCN(c2ccccc2)CC1`, the survival was 44%. With `COc1ccc(-c2cc(C(F)(F)F)nc(SCC(=O)NCc3ccc(OC)c(OC)c3)n2)cc1` the figure was 60%; with `Cc1ccccc1OCc1ccc(-c2nc(C#N)c(NCc3cccnc3)o2)o1`, 43% (active); with `Cc1ccc(C2=Nc3ccccc3N=C(c3ccc(F)cc3)C2)c(O)c1`, 60%.

Consider `COc1ccc(NC(=O)NC(C)c2c(-n3cccc3)sc3c2CCN(C)C3)c(OC)c1` (stereo unspecified), for which the survival is 70%. The result for `Cc1cccn2c(=O)cc(COc3cccc(NC(=O)c4ccccc4F)c3)nc12` reads -5% (active); that for `Clc1ccc(NCc2nc3ccccc3n2CCOc2ccccc2)cc1`, 50%.

With `CCS(=O)(=O)N1CCc2cc(C(=O)Nc3ccc(OC)cc3OC)ccc21`, the survival is 44% (active). In the case of `CC(C)(C)c1ccc(C(=O)N(Cc2ccc(F)cc2)Cc2ccco2)cc1`, the survival was 55%. Take `CCOC(=O)C1CCCN(CC(=O)N2CCCc3c2c(=O)oc2ccc(OCc4ccccc4)cc32)C1` (stereo unspecified): the survival is 121%. With `Cc1ccc(Cn2c(=O)n(Cc3ccccc3)c(=O)c3oc4ccccc4c32)cc1` the figure was 69%.

For `CCOc1cc(-c2ccc(OC(=O)c3ccccc3)c(OC)c2)cc(=O)c2c(C)oc(C)c12`, the survival is 89%. For `O=C(Nc1cccc(C(F)(F)F)c1)c1cc(-c2ccc(Cl)cc2)on1`, the survival was 77%. With `CCc1ccccc1NC(=O)C1CCN(C2=NS(=O)(=O)C(c3ccc(C)c(C)c3)=C2C)CC1`, the survival was 80%.

Regarding `Cc1ccc(-c2onc(C)c2C)cc1S(=O)(=O)NCc1cccs1`, the survival was 91%. The result for `CCCCNC(=O)c1cnn2c(C)c(Cc3c(F)cccc3Cl)c(C)nc12` reads 135%; that for `Cn1nnc2c(N3CCN(c4ccccc4)CC3)ncnc21`, 74%. `O=c1cc2nc(-c3ccccc3F)nc(SCc3ccc(Br)cc3)n2[nH]1`: the survival is 0% (active). With `CCOc1ccc(Nc2cc(C(=O)NCc3ccccc3Cl)c3ccccc3n2)cc1` the figure was 86%; with `COc1ccc(C)cc1NC(=O)C(NS(=O)(=O)c1cccs1)c1ccccc1` (stereo unspecified), 11% (active); with `CC(=O)c1ccc(NC(=O)CSc2ccc(-c3cccs3)nn2)cc1`, 126%. The result for `CCNC(=S)N1CCC(NC(=O)c2ccccc2)CC1` reads 110%; that for `CC(C)c1ccc(CNC(=O)c2ccc(N3CCCC3)c(NC(=O)NCc3ccc(F)cc3)c2)cc1`, 47% (active); that for `COc1ccc(OCC(=O)OCc2cc(=O)n3nc(C4CC4)sc3n2)cc1`, 61%. The result for `Cc1ccc(S(=O)(=O)Nc2ccc3c(c2)CCCN3C(=O)c2cccs2)cc1C` reads 70%; that for `Cc1ccc(-c2nc(CCNC(=O)C(=O)Nc3ccc(C)c(Cl)c3)cs2)cc1`, 60%.

In the case of `COC(=O)Cn1c(C2CC(=O)N(c3c(C)cccc3C)C2)nc2ccccc21` (stereo unspecified), the survival was 58%. Consider `CCCCOc1ccc(CNC(=O)c2ccc3c(c2)N(C)C(=O)C2CCCCN32)cc1` (stereo unspecified), for which the survival was 74%.

Regarding `Cc1ccc(Cl)cc1N1CCN(C(c2ccc(F)cc2)c2nnc(-c3ccccc3)o2)CC1` (stereo unspecified), the survival was 55%. Regarding `CCc1ccc(-n2c(=O)c3c4c(sc3n(Cc3ccc(C)cc3)c2=O)CCC4)cc1`, the survival is 132%. Consider `C/C(=N\NC(=O)c1cc2ccccc2cc1O)c1ccc(N)cc1`, for which the survival is 70%. The result for `CCOc1ccc(CNC(=O)C2CCCN(c3nn4cc(-c5ccc(F)cc5)nc4s3)C2)cc1` (stereo unspecified) reads 67%. With `Oc1ccccc1-c1nc(/C=C/c2ccc(F)cc2)no1`, the survival is 79%. The result for `Cc1ccc(Cl)cc1N1CCN(C(=O)c2cc3c(=O)n(C)c4ccccc4c3s2)CC1` reads 56%; that for `COc1ccc(NC(=O)Cn2nnc3sc4c(c3c2=O)CCCC4)cc1`, 61%; that for `O=C(Nc1ccc(F)cc1)Nc1ccc2snnc2c1`, 19% (active). As for `Cc1[nH]c2ccccc2c1C1(O)C(=O)N(Cc2ccccc2)c2ccc(Br)cc21` (stereo unspecified), the survival is 3% (active). The result for `Cc1ccc(OCC(=O)Nc2ccc(OCc3cc(=O)n4cccc(C)c4n3)cc2)cc1C` reads -5% (active).
